Measured values reported in the supplement of paper PMC3334620.
The full ranking holds about 33,000 sequences; the median of “E-score (-0.5 to 0.5)” is about -0.013, and the highest 2% start at about 0.3. This is one part of a sample in which the highest values are shown more often than they occur.

What follows are sequences tested against T1, Msn1 (UniProt P22148) (assay: PBM E-score (8-mer binding enrichment) (E-score (-0.5 to 0.5)); higher = stronger / more preferred TF binding). Conditions: protein concentration: 200 nM; construct: GST-full length.
T1 sequence: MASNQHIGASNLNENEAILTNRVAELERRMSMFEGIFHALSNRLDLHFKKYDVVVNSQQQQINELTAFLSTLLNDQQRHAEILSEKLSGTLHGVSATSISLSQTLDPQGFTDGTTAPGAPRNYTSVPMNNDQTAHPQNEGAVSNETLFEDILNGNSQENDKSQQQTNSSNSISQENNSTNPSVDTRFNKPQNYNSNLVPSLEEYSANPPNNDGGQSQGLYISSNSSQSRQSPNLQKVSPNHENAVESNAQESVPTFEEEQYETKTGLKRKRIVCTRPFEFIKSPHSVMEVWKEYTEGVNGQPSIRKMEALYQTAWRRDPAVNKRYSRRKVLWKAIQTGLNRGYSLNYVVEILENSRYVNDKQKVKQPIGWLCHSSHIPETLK
Method: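 Universal 'all 10-mer' protein binding microarrays (Agilent AMADID 015681) probed with GST-tagged S. cerevisiae TFs (full-length or DBD) made by in vitro transcription/translation (PURExpress), about 100-200 nM. Bound TF was detected with fluorescent anti-GST. Each ungapped 8-mer (which stands for itself and its reverse complement) is scored by the PBM enrichment score (E-score), a modified Wilcoxon-Mann-Whitney statistic from -0.5 to +0.5, computed with the Universal PBM Analysis Suite. Scale: above 0.35 generally sequence-specific binding.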

Sequence | PBM E-score
ACCAGAGC | -0.124
ATTAGCTA | -0.086
TCATGTCA | 0.252
ATTGTCGA | 0.144
CCACATTA | -0.107
ATAAAATA | 0.183
TGCAGGAA | 0.0458
CGGGAGGA | -0.0135
AATATGTG | 0.181
AGTTAAAT | 0.0476
AAGTCTAG | -0.107
CTGTCACC | -0.0649
ACATTTTC | 0.337
AGAACAAG | 0.151
GGGTCCGA | -0.115
CACATATC | 0.0551
AGGAAACT | 0.025
AGCTCTAC | -0.104
ACAAATGA | 0.317
CTGTCCCC | 0.00412
AGGTAATC | -0.139
CCTTTGAA | -0.154

Sequence | PBM E-score
ATGGACAG | 0.251
GATTTGTA | 0.31
AACGACAA | 0.262
CAAGGACG | 0.148
GTGGACAC | 0.356
AACTTGAT | 0.321
AAGTACCA | 0.107
AACAGACA | 0.295
ATGTCAGC | 0.194
CGGACAGC | 0.182
CGGACTTA | 0.215
ACACACCA | 0.183
CGGCGACA | 0.0783
GACTGCAA | -0.16
CAGAAAGC | -0.0396
GACATGAA | 0.308
AGAACAAT | 0.0106
GAGTGTCC | 0.232
AATATTAT | 0.208
ACATATGT | 0.28
GACATAGC | 0.295
ATCGCGTA | -0.176

Sequence | PBM E-score
TATGAGAA | 0.0684
TGGTACCA | -0.0646
CGTACAAG | 0.0872
ATACAAAA | 0.2
AGAGGACT | -0.21
AGTAAAAC | -0.0534
GCGGACCA | 0.0483
AACTTGAA | 0.101
ATGTACAC | 0.268
CTAGTGGA | -0.211
ATGCAGGC | -0.112
CACATTAC | 0.0152
ATATTCCA | 0.212
GAGTGTGC | 0.0104
CTTTGGAC | 0.262
AAGGACAG | 0.296
CGTTGTGC | 0.114
CCAACGGC | -0.132
GACATTGA | 0.386
ACAATGTC | 0.452
ACTTGTCG | 0.297
GTTGTCTA | 0.165

Sequence | PBM E-score
CTCCGGGA | -0.0499
AGACTTTA | 0.0848
AAGTGCGC | -0.108
ACTGTCTG | 0.079
AGGACACT | 0.358
ATGTCATG | 0.411
TACAGACA | 0.371
CCGTTGTC | 0.304
CCAAATTA | 0.193
AGGGACAG | 0.107
AGGTCCGA | 0.132
GTAAGACA | 0.305
CATGGAGA | -0.00044
CTTGTCCC | 0.47
GCGTATCC | -0.037
CTGTCTTA | 0.181
ATAAGAGC | 0.0327
CAGGTGGA | -0.193
ACAAACAC | 0.337
AGTTGTGA | 0.137
